Bioassay records from PubChem.
Sampled rows, rich in hits. Any-hit rate of the full collection: about 3.5%.
ANO1 block – mouse TMEM16A channel inhibition, primary screen; 1.2% of 310,000 active; normalized B-score (activity score, 25-100; higher = stronger inhibition) at 10 µM; Q8BHY3; AID 588511; HEK293 TMEM16A/YFP iodide influx fluorescence, ionomycin;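 active = ratio plate-corrected score three or more library SD toward inhibition, starting fluorescence score within five deviations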;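 note: score derived from kinetic fluorescence span divided by baseline fluorescence per well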
ANO1 activ – activates or potentiates the mouse TMEM16A chloride channel. HEK293 TMEM16A/YFP-H148Q/I152L, iodide quench fluorescence; active compounds read low. 0.3% of 340,000 active. B-score at 10 µM. Q8BHY3. AID 623877;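 active = fluorescence-ratio B-score plate-corrected deviation score at least 3 library SD below zero, with starting fluorescence score within 5 deviations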;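 note: channel opened by trigger with iodide after compound preincubation; score built on the fluorescence ratio of max minus min over baseline; more negative score means more quench and so TMEM16A activation or potentiation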
KCNK3 inh – human KCNK3 channel inhibition, primary screen; CHO-KCNK3 thallium flux, FluxOR fluorescence; active compounds read low; B-score at 10 µM; O14649; 0.84% of 340,000 active;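 active = B-score under library mean minus 4 SD, starting fluorescence ratio at most library mean plus 5 SD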;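 note: more negative B-score means stronger inhibition of thallium flux through KCNK3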
Kir21 block – Kir2.1 (mouse) channel inhibition. P35561. HEK293-Kir2.1, FluxOR thallium flux fluorescence; active compounds read low. B-score at 10 µM. 0.85% of 310,000 active;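 active = fluorescence ratio B-score at or below minus 3 SD of library scores, with starting-brightness B-score within 2 SD, cut at about -4.2 in these data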;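 note: channel flux triggered by added potassium and thallium sulfate stimulus; B-score of peak minus minimum fluorescence over baseline after thallium stimulus; more negative B-score means stronger Kir2.1 block with less thallium influx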
KCNK9 inh – blocks the human KCNK9 two-pore domain potassium channel | Q9NPC2 | HEK293 KCNK9, FluxOR thallium flux fluorescence; active compounds read low | B-score at 10 µM | 1.2% of 310,000 active | AID 488922;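 active = ratio B-score over 3 SD below the library mean, with starting fluorescence within 5 SD of its mean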;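 note: negative B-score means less thallium flux so channel inhibition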
Target sequence (Q9NPC2 whole entry, looked up, the tested form may be a part): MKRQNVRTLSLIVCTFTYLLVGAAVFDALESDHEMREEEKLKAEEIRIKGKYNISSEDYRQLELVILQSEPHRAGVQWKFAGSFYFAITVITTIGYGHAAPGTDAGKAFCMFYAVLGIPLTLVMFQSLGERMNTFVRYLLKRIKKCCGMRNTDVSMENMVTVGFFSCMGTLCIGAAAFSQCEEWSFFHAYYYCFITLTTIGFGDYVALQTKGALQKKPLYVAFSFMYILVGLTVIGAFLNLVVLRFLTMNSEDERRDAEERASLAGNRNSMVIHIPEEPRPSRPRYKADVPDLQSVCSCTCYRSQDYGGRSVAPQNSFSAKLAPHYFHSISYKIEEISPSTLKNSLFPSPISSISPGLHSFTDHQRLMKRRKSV
TMEM16A reconf – reconfirmed blocker of mouse TMEM16A calcium-activated chloride channel; 39% of 2,300 active; AID 652189; shares compounds with ANO1 block; HEK293 TMEM16A/YFP-H148Q, iodide quench fluorescence; ionomycin added to raise cell calcium; inhibition, % at 10 µM;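 active = mean duplicate percent inhibition, scaled so buffer wells are 0 and the reference blocker 100, over three buffer SD above buffer mean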
HEK293 Ca mobil – calcium mobilization counter-screen hit for TMEM16A inhibitor series; 2% of 2,300 active; TMEM16A/YFP HEK293, Fluo4 calcium mobilization; calcium response (% of ionomycin), % at 10 µM; shares compounds with ANO1 block;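 active = duplicate-averaged calcium signal over 20% of the ionomycin maximum, relative to buffer baseline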;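 note: each well's signal is peak minus trough fluorescence divided by its pre-addition baseline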
Parental YFP cnt – parental YFP-HEK293 iodide quench counter-screen activity; YFP ratio F(max-min)/F0 at 10 µM; AID 652233; 2,300 tested, under 10 active; shares compounds with ANO1 block; ionomycin;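 active = yellow fluorescent protein signal ratio exceeding the buffer control mean by over 5 SD of those controls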;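 note: ratio is mean of duplicate wells from kinetic YFP trace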
ClC-1 inh – blocks the rat ClC-1 voltage-dependent chloride channel; shares compounds with ANO1 block; CHO ClC-1-YFP, iodide influx fluorescence quench; iodide control reads 0, buffer control 100; ratio percent, % at 10 µM; 2,300 tested, under 10 active;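 active = duplicate-mean ratio percent above the mean of iodide-only control wells, which defines zero, plus 5 of their SD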;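 note: higher percent means stronger block of ClC-1 iodide influx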
Hits are given with their value; . = inactive; / = no result given.

SMILES | ANO1 block | ANO1 activ | KCNK3 inh | Kir21 block | KCNK9 inh | TMEM16A reconf | HEK293 Ca mobil | Parental YFP cnt | ClC-1 inh
Cc1cc(NC(=O)C(C)SCC(=O)Nc2ccccc2C(C)(C)C)no1 (stereo not drawn) | . | . | . | . | . | / | / | / | /
COC(=O)c1sc(NC(=O)C2CCCO2)c(C(=O)OC)c1C (stereo not drawn) | 25 | . | . | . | . | . | . | . | .
O=C(c1cnn2c1NC(c1ccco1)CC2C(F)(F)F)N1CCN(c2cccc(Cl)c2)CC1 (stereo not drawn) | 25 | . | . | . | . | . | . | . | .
COc1ccc(N=c2oc3c(OC)cccc3cc2C(=O)NCc2ccco2)cc1OC | . | . | . | / | / | . | . | . | .
O=[N+]([O-])c1ccc(-c2nc(-c3cccs3)c(-c3cccs3)[nH]2)cc1 | . | . | -12 | . | . | 20% | . | . | .
Cc1ccc2c(c1)N(C(=O)CCC(=O)NCCCN1CCN(C)CC1)CC(C)O2 (stereo not drawn) | . | . | . | . | . | / | / | / | /
COc1ccccc1OCC(=O)Nc1oc(-c2ccccc2)c(-c2ccccc2)c1C#N | 25 | . | -9.4 | / | / | 29% | . | . | .
CC(Sc1nc(NCc2ccccc2)nc(N(C)C)n1)C(=O)Nc1ccccc1 (stereo not drawn) | 100 | . | . | . | . | . | . | . | .
O=S(=O)(Nc1nc2ccccc2nc1N1CCN(c2ccccc2)CC1)c1ccc(F)cc1 | . | . | . | . | . | 31.5% | . | . | .
CCn1c(SCC(=O)N2CCOCC2)nc2oc3c(Cl)cc(Cl)cc3c(=O)c2c1=O | . | / | / | . | . | 31.5% | . | . | .
COc1ccc(CN2CCC(C(=O)Nc3ccc(Oc4ccccc4)nc3)CC2)cc1F | 25 | . | . | . | . | . | . | . | .
COc1cc(C)ccc1OCc1cc(C(=O)NCCN2CCOCC2)no1 | . | . | . | . | . | / | / | / | /
CC(C)NC(=O)C1CCCN(c2nnc(-n3cccc3)s2)C1 (stereo not drawn) | . | . | . | . | . | / | / | / | /
CSc1ccc(-c2nc(CSCC(=O)N3CCOCC3)c(C)o2)cc1 | 25 | . | . | . | . | 28% | . | . | .
COc1ccc(-n2nnnc2CNC(=O)C(=O)c2c(C)[nH]c3ccccc23)cc1 | . | . | . | . | . | / | / | / | /
CCOC(=O)c1ccc(Oc2cn[nH]c2-c2ccc(O)cc2O)cc1 | 25 | . | . | . | . | 43.0% | . | . | .
CCOC(=O)Cc1csc(NC(=O)c2csc(C)c2)n1 | 100 | . | . | . | . | 42% | . | . | .
COc1ccc(S(=O)(=O)N2CCC(C(=O)NCCC(=O)Nc3ccc(Cl)cc3)CC2)cc1 | . | . | . | . | . | / | / | / | /
CCS(=O)(=O)N1CCCC(C(=O)NCCCOC(C)C)C1 (stereo not drawn) | . | . | . | . | . | / | / | / | /
CCCCOc1nc2ccccc2nc1NS(=O)(=O)c1ccc(F)cc1 | 25 | . | . | . | . | . | . | . | .
CC1CC(C)CN(c2nc(N(C)c3ccccc3)nc(N)c2[N+](=O)[O-])C1 (stereo not drawn) | 25 | . | . | . | . | . | . | . | .
Cc1cccc2cc(CN(CCCN(C)C)C(=S)NCCc3ccccc3)c(=O)[nH]c12 | . | . | . | . | . | / | / | / | /
Cc1ccc(OC(C)C(=O)Nc2ccccc2C(=O)NCc2cccnc2)cc1C (stereo not drawn) | . | . | . | . | . | / | / | / | /
COC1CCCN(C(=O)c2ccc3nc(Cc4cccc(Cl)c4)oc3c2)C1 (stereo not drawn) | . | . | . | . | . | / | / | / | /
CCO[C@@H]1OC(C(N)=O)=C[C@H](c2coc3ccccc3c2=O)[C@H]1CCCO | 25 | . | . | . | . | . | . | . | .
SMILES | ANO1 block | ANO1 activ | KCNK3 inh | Kir21 block | KCNK9 inh | TMEM16A reconf | HEK293 Ca mobil | Parental YFP cnt | ClC-1 inh
O=C(COc1ccc2ccccc2c1)Nc1ccncc1 | 25 | . | . | . | . | . | . | . | .
CC(=O)Oc1ccc(C(=O)Nc2nnc(C)s2)cc1 | . | . | . | . | . | . | . | . | .
Cc1c(N=C/C=C/c2ccccc2)c(=O)n(-c2ccccc2)n1C | 25 | . | . | . | . | . | . | . | .
O=C(CSc1ccc2ccccc2c1)Nc1ccncc1 | 100 | . | . | . | . | 17.5% | . | . | .
Cc1ccccc1Cn1ccc(NC(=O)c2cnn3c2NC(c2ccccc2)CC3C(F)(F)F)n1 (stereo not drawn) | 25 | . | . | . | . | . | . | . | .
COc1cc(NS(=O)(=O)c2ccc(Br)s2)cc(OC)c1 | 25 | . | . | . | . | 32% | . | . | .
CC(C)Oc1cc(NC(=O)CS(=O)CC(=O)Nc2cccc(C(F)(F)F)c2)c(Cl)cc1Cl (stereo not drawn) | 100 | . | . | . | . | . | . | . | .
CCOC(=O)C1CCN(Cc2c(F)cccc2Cl)CC1 | . | . | . | . | . | / | / | / | /
COc1ccc(C(c2c[nH]c3ccccc23)c2c[nH]c3ccccc23)cc1O | 100 | . | . | . | . | 32% | . | . | .
Cc1ccc(CNC(=O)CC(C)S(=O)(=O)c2ccc3c(c2)NC(=O)C(C)S3)cc1 (stereo not drawn) | 25 | . | . | . | . | 22% | . | . | .
Cc1ccc(NC(=O)CSc2ncnc3ccccc23)cc1S(=O)(=O)N1CCCCCC1 | 25 | . | . | . | . | 27% | . | . | .
COc1ccc(NC(=O)c2ccc(S(=O)(=O)N3CCOCC3)o2)cc1 | . | . | . | . | . | / | / | / | /
CN(CC(=O)Nc1cccc(F)c1)CC(=O)Nc1ccccc1-c1ccccc1 | / | . | . | / | / | / | / | / | /
COC(=O)C1CCN(C(=O)COC(=O)c2cccc(NS(=O)(=O)c3ccccc3)c2)CC1 | . | . | . | . | . | / | / | / | /
COc1cc(C2Nn3c(nnc3-c3ccccc3OC)S2)ccc1O (stereo not drawn) | . | . | . | . | . | / | / | / | /
O=c1[nH]c(SCc2ccccc2Cl)nc2c1CCC2 | . | . | . | . | . | / | / | / | /
O=[N+]([O-])c1ccccc1-c1nc(-c2ccc(Br)o2)no1 | . | . | . | . | . | / | / | / | /
CCC(CO)Oc1cc(NCc2ccc(C(F)(F)F)cc2)c2ncn(C(C)C)c2c1 (stereo not drawn) | / | . | . | / | / | / | / | / | /
Cc1cc2oc(=O)cc(-c3ccccc3)c2c(C)c1-c1ccc(C#N)cc1 | / | . | . | / | / | / | / | / | /
CN(CC(=O)Nc1ccccc1C(=O)NC1CC1)Cc1ccc(N(C)C)cc1 | / | . | . | / | / | / | / | / | /
O=S(=O)(NCC(c1cccs1)N1CCc2ccccc2C1)c1ccccc1 (stereo not drawn) | . | . | . | . | . | 35.0% | . | . | .
